Assay results published in PMC5540273 (PLoS ONE, 2017).

Tested on: T1, RSK2(Kin.Dom.2-C-terminal)
T1 construct: gene RPS6KA3
Conditions: concentration: 1 μM, replicates: in singlicate; n = 1
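Further: KINOMEscan kinase panel screen.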

SMILES | %Inh
COc1cc(Nc2nccc(N3CCC(NC(=O)Nc4cccc(C(C)=O)c4)C3)n2)cc(OC)c1OC (centres unmarked) [GSK1379753] | 67%
CCn1c(-c2nonc2N)nc2c(C#CC(C)(C)O)ncc(OCCCCN)c21.O=C(O)C(F)(F)F.O=C(O)C(F)(F)F [GSK507274] | 0%
COc1cc(Nc2nccc(-c3c(-c4cccc(NC(=O)c5c(F)cccc5F)c4)nn4ncccc34)n2)cc(OC)c1OC [GSK327238] | 0%
O=C(Nc1n[nH]c2nc(-c3ccc(O)cc3)ccc12)C1CC1 [SB-710363] | 0%
O=c1[nH]cc(-c2ccc(N3CCOCC3)cc2)c2sc(-c3cn[nH]c3)cc12 [GSK2276055] | 7%
O=C(Nc1cccc(-c2nn3ccccc3c2-c2ccnc(Nc3cccc(F)c3)n2)c1)c1c(F)ccc(F)c1Cl [GSK357952] | 8%
CC(C)c1nc(-c2cccc(NS(=O)(=O)c3c(F)cccc3F)c2F)c(-c2ccnc(Nc3ccc(N4CCOCC4)nc3)n2)s1 [GSK2008607] | 0%
CC(=O)N1CCN(c2ccc(Nc3nccc(-c4sc(C(C)C)nc4-c4cccc(NS(=O)(=O)c5cccc(Cl)c5)c4)n3)cn2)CC1 [GSK1660437] | 4%
O=C(Nc1cccc(-c2nn3ncccc3c2-c2ccnc(Nc3ccccc3)n2)c1)c1c(F)cccc1F [GSK198271] | 0%
Cl.c1ccc(-c2ccc3c(Nc4ccc5[nH]ncc5c4)ccnc3c2)nc1 [GW440137] | 0%
Cn1cc(-c2[nH]c3cc(NC(=O)[C@H](N)C4CCCCC4)cc4c3c2C=NNC4=O)cn1 | 0%
